# Experimental data taken from the supplement of paper PMC11732987, “Enantioselective OTUD7B fragment discovery through chemoproteomics screening and high-throughput optimisation” (Communications Chemistry, 2025).
# Values without a mark were called inactive.
# Columns and labels:
# Test in all cases: log2 ratio of Biotin-Ahx-Ub-VS probe labelling (fragment/DMSO); higher = less target engagement (more negative = stronger competition), active = hit call of the paper (q ≤ 0.05, log2 ratio ≤ -1)
# Conditions in all cases: compound concentration: 200 uM; treatment time: 3 h
# ALG13 = target: T1, ALG13 (UniProt Q9NP73)
# T1 sequence (whole entry): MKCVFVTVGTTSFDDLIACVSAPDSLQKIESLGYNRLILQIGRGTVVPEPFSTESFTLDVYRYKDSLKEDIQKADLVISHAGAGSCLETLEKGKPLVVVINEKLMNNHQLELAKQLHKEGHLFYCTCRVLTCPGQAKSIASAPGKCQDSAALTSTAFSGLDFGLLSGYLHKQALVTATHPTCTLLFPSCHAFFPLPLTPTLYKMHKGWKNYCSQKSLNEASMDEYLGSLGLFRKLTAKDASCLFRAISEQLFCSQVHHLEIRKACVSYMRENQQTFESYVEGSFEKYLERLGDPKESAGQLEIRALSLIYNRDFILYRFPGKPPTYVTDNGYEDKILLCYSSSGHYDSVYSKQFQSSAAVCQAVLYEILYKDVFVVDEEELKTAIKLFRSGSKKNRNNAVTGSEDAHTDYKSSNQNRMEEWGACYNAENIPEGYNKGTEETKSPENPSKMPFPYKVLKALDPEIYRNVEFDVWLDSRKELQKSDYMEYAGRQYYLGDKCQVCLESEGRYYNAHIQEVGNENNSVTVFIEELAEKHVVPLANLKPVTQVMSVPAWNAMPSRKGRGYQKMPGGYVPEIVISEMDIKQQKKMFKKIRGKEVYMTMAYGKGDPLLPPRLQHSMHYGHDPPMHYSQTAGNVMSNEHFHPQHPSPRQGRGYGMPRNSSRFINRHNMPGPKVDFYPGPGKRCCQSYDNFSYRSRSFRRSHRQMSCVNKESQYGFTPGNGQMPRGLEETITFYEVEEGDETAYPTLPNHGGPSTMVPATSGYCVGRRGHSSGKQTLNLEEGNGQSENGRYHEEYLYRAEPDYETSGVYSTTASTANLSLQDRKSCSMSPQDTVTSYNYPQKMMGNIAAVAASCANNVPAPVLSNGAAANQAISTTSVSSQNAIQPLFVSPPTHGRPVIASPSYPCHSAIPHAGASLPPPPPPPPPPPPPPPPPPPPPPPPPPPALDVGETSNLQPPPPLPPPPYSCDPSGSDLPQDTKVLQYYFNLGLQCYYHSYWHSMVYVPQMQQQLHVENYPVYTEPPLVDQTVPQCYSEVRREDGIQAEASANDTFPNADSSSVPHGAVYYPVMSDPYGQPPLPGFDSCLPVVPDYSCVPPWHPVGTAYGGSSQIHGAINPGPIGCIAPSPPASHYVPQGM
# Method in brief: (§1)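 HEK293T lysate (495 µg per sample, in Tris/CHAPS/IGEPAL buffer with protease inhibitors) was treated in triplicate with fragment at 200 µM or with DMSO for 3 h. It was then treated with Biotin-Ahx-Ub-VS (0.5 µM final) for 1 h. Labelled DUBs were NeutrAvidin-enriched, digested with LysC and trypsin, and run by diaPASEF LC-MS/MS. Spectronaut label-free quantities were global-median-normalised. Values are average log2 ratios fragment/DMSO by unpaired t-test, using proteins with ≥2 unique peptides.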
# ATXN3 = ATXN3 (UniProt P54252)
# Method in brief: as §1
# BAP1 = target: T2, BAP1 (UniProt Q92560)
# T2 sequence (whole entry): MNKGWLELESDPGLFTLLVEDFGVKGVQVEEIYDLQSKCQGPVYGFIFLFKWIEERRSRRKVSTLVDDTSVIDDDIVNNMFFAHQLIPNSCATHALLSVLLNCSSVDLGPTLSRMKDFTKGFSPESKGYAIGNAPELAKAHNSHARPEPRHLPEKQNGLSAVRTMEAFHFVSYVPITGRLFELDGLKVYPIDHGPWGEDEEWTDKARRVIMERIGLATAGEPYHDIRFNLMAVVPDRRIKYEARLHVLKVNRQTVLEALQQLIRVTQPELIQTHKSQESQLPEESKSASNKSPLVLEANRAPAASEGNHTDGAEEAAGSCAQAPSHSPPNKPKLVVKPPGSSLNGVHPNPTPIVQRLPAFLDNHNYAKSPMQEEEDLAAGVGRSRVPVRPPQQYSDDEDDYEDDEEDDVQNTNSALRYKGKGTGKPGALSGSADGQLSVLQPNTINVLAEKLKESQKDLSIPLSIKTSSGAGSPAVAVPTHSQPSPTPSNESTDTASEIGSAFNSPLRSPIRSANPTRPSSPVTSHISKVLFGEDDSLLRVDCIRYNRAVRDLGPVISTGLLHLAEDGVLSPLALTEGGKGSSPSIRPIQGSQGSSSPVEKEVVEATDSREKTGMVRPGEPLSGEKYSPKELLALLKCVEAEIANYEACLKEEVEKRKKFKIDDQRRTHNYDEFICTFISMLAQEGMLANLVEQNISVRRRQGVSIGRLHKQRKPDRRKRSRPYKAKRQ
# Method in brief: as §1
# EIF3F = EIF3F (UniProt O00303)
# Method in brief: as §1
# EIF3H = EIF3H (UniProt O15372)
# Method in brief: as §1
# FAM105A = target: T3, FAM105A (UniProt Q9NUU6)
# T3 sequence (whole entry): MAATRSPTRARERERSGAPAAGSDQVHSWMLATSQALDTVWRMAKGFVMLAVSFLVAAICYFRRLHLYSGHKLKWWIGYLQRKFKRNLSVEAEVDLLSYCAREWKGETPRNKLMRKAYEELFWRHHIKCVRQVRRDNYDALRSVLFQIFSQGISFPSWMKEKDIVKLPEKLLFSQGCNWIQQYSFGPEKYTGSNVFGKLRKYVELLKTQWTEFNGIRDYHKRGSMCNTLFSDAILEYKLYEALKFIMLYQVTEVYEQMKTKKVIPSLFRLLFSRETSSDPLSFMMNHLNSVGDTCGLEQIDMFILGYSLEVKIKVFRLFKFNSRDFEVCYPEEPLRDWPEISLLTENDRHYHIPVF
# Method in brief: as §1
# OTUB1 = OTUB1 (UniProt Q96FW1)
# Method in brief: as §1
# OTUD4 = target: T4, OTUD4 (UniProt Q01804)
# T4 sequence (whole entry): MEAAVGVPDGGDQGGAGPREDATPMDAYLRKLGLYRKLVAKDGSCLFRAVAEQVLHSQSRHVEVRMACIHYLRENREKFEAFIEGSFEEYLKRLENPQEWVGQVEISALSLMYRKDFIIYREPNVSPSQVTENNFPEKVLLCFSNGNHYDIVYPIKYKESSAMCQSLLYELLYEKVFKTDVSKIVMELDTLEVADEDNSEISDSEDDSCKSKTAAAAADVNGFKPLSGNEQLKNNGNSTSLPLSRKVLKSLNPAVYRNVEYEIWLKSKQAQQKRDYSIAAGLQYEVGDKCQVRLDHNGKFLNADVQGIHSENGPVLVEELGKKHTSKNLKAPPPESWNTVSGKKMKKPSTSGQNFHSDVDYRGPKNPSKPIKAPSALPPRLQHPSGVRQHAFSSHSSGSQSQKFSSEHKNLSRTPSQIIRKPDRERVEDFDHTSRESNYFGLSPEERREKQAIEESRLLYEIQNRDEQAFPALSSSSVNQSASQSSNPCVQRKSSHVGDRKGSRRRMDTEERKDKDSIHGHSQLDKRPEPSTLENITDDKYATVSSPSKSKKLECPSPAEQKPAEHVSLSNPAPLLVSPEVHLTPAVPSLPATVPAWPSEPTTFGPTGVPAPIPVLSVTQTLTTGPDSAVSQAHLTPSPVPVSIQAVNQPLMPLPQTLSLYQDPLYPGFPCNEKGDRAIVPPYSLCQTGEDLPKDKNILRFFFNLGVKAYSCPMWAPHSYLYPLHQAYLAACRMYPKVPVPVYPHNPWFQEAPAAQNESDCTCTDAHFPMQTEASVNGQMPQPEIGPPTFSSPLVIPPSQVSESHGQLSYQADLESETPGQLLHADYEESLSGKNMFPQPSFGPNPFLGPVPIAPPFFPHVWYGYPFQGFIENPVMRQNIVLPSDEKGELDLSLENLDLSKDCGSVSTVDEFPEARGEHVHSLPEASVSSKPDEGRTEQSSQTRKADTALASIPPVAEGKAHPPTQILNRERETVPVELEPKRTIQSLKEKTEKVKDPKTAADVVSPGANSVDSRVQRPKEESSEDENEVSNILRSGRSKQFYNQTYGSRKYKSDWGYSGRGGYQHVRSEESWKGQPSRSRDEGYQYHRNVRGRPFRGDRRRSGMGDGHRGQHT
# Method in brief: as §1
# OTUD5 = target: T5, OTUD5 (UniProt Q96G74)
# T5 sequence (whole entry): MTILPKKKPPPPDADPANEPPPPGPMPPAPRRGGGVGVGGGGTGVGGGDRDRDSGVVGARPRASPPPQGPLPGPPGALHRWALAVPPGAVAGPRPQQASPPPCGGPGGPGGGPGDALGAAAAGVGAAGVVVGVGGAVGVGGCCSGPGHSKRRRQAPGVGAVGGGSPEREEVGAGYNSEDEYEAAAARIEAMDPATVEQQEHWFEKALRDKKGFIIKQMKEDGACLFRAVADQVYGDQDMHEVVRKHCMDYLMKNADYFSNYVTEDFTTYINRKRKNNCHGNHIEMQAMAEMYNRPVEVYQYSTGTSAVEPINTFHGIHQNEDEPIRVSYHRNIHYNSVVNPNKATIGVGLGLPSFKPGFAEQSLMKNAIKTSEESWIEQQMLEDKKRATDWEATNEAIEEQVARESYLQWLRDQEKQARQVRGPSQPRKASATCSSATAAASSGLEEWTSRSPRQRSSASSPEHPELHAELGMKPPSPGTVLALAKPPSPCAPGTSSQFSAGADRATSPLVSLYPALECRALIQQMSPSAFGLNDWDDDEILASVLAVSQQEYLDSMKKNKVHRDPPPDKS
# Method in brief: as §1
# Sequence of OTUB1 (Q96FW1 whole entry): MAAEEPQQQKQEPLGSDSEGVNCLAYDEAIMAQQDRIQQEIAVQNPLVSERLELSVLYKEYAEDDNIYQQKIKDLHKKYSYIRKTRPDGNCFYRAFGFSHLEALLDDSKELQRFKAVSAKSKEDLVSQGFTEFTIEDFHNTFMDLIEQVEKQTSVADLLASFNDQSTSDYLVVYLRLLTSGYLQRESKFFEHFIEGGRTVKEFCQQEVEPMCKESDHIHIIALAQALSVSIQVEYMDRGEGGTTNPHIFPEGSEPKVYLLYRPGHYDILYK
# Sequence of EIF3H (O15372 whole entry): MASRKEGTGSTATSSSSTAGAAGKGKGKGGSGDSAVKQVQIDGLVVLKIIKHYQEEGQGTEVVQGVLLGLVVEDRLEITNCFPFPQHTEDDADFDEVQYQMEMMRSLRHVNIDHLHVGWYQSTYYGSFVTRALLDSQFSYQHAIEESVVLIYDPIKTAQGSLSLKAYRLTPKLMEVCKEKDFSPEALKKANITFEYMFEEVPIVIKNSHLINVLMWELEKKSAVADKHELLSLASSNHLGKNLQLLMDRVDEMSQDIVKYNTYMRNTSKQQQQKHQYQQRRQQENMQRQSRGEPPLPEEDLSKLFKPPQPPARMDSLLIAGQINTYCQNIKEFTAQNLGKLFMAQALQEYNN
# Sequence of EIF3F (O00303 whole entry): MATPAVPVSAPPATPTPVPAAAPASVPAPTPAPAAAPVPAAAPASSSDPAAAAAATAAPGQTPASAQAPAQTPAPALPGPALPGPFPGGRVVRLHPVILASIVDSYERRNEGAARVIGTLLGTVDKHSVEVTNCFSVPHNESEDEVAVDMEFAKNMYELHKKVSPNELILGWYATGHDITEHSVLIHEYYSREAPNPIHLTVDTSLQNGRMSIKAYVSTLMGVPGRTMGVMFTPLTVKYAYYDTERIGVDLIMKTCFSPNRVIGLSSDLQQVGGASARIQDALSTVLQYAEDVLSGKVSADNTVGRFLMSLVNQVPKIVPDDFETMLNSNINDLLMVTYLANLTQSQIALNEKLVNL
# Sequence of ATXN3 (P54252 whole entry): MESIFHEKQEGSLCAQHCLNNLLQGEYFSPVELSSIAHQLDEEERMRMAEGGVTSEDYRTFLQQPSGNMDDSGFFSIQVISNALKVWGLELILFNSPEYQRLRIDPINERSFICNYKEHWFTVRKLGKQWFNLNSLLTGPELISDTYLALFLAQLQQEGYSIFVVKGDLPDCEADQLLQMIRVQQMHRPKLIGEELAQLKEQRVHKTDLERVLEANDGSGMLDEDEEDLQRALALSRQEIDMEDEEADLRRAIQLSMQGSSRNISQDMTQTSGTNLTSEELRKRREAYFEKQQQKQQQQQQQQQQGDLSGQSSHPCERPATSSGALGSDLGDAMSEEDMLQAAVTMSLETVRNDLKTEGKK
smiles,measurement,setting,value
Cc1cccc(N2CCC(NC(=O)CCl)C2=O)c1 (centres undefined),log2 ratio of Biotin-Ahx-Ub-VS probe labelling,ALG13,-0.354
same,log2 ratio of Biotin-Ahx-Ub-VS probe labelling,ATXN3,-0.569
same,log2 ratio of Biotin-Ahx-Ub-VS probe labelling,BAP1,-4.17 (active)
same,log2 ratio of Biotin-Ahx-Ub-VS probe labelling,EIF3F,-0.331
same,log2 ratio of Biotin-Ahx-Ub-VS probe labelling,EIF3H,0.306
same,log2 ratio of Biotin-Ahx-Ub-VS probe labelling,FAM105A,0.111
same,log2 ratio of Biotin-Ahx-Ub-VS probe labelling,OTUB1,-0.325
same,log2 ratio of Biotin-Ahx-Ub-VS probe labelling,OTUD4,-0.412
same,log2 ratio of Biotin-Ahx-Ub-VS probe labelling,OTUD5,-0.338
